Assay [1] has as its target rat Constitutive Nitric Oxide Synthase (CNOS), Nos1 (gene 24598) (UniProt P29476). Description: NVS_ENZ_rCNOS: NovaScreen (NVS) Enzymatic Assay for rat Constitutive Nitric Oxide Synthase (CNOS) (AID 2283236). The gist of the method:
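Enzyme activity in rat brain membrane preparation, read 1 h after dosing by filter-based radiometric scintillation counting. Primary screen in duplicate at 25 uM; actives (e.g., ≥30% inhibition) then run in concentration-response up to 50 uM.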

In assay [2] the test system is guinea pig Leukotriene B4 Receptor (LTB4), gene 100379538. The experiment in a line: NVS_GPCR_gLTB4: NovaScreen (NVS) G Protein-Coupled Receptor Assay for guinea pig Leukotriene B4 Receptor (LTB4) (AID 2283247). The procedure, abridged:
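Radioligand displacement on guinea pig spleen membranes, filter-based scintillation counting 2 h after dosing. Primary duplicate single point at 25 uM; hits over threshold (e.g. 30% inhibition) run in concentration-response up to 50 uM, DMSO baseline.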

The target in assay [3] is rat Catechol-O-Methyl Transferase (COMT), Comt (gene 24267) (UniProt P22734). The experiment in a line: NVS_ENZ_rCOMT: NovaScreen (NVS) Enzymatic Assay for rat Catechol-O-Methyl Transferase (COMT) (AID 2283235). The gist of the method: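 Cell-free enzyme activity with protein extracted from rat dorsal striatum, measured by HPLC with absorbance detection. Compounds screened at 25 uM in duplicate; actives then run in concentration-response up to 50 uM, loss of signal versus DMSO.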

In assay [4] the target is rat Monoamine Oxidase, MAO-B, Central (MAOBC), Maob (gene 25750) (UniProt P19643). The experiment in a line: NVS_ENZ_rMAOBC: NovaScreen (NVS) Enzymatic Assay for rat Monoamine Oxidase, MAO-B, Central (MAOBC) (AID 2283238). The procedure, abridged: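 MAO-B activity in rat brain tissue preparation, cell-free, measured radiometrically by scintillation counting 1.17 h after dosing. Screened in duplicate at 25 uM; actives then in concentration-response up to 50 uM. Loss of signal versus DMSO scored.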

Assay [5] relates to rat Monoamine Oxidase, MAO-A, Central (MAOAC), gene 29253. Description: NVS_ENZ_rMAOAC: NovaScreen (NVS) Enzymatic Assay for rat Monoamine Oxidase, MAO-A, Central (MAOAC) (AID 2283243).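 Further: potency refers to inhibition seen as signal drop below DMSO baseline.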 The procedure, abridged: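 Steps: rat brain protein extract dosed with test chemical (25 uM, duplicate, primary); incubated 1.5 h; radiolabelled product separated from substrate and counted. Signal loss versus DMSO scored as inhibition.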

In assay [6] the target is human Serotonin, 5-Hydroxytryptamine Receptor 7 (5HT7), HTR7 (gene 3363) (UniProt P34969). The experiment in a line: NVS_GPCR_h5HT7: NovaScreen (NVS) G Protein-Coupled Receptor Assay for human Serotonin, 5-Hydroxytryptamine Receptor 7 (5HT7) (AID 2283255).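 Further: hits reduce specific radioligand binding relative to DMSO.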 The gist of the method:
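Radioligand displacement on membranes from CHO cells expressing human 5HT7, 1 h incubation, filter-based scintillation counting. Primary screen used a single 25 uM concentration in duplicate; actives were followed up in concentration series.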

Assay [7] relates to rat Monoamine Oxidase, MAO-A, Peripheral (MAOAP), gene 29253. The experiment in a line: NVS_ENZ_rMAOAP: NovaScreen (NVS) Enzymatic Assay for rat Monoamine Oxidase, MAO-A, Peripheral (MAOAP) (AID 2283237). The procedure, abridged: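 Rat liver mitochondrial membranes served as the MAO-A source, with enzyme activity measured by radiometric scintillation counting 1.17 hours after dosing. Loss of signal was fitted against DMSO; primary screen used 25 uM in duplicate, follow-up used concentration series.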

Assay [8] can be described thus: NVS_GPCR_bNPY_NonSelective: NovaScreen (NVS) G Protein-Coupled Receptor Assay for bovine Neuropeptide Y (NPY) Receptor, Non-selective Binding (AID 2283245). The procedure, abridged:
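Bovine hippocampal membranes incubated 1 hour with radioligand and test chemical. Bound ligand measured by filter-based scintillation counting. Single-concentration screen at 25 uM in duplicate, then concentration-response up to 50 uM.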

Assay [9] has as its target human Serotonin, 5-Hydroxytryptamine Receptor 6 (5HT6), HTR6 (gene 3362) (UniProt P50406). The experiment in a line: NVS_GPCR_h5HT6: NovaScreen (NVS) G Protein-Coupled Receptor Assay for human Serotonin, 5-Hydroxytryptamine Receptor 6 (5HT6) (AID 2283253). The procedure, abridged:
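Radioligand binding to 5HT6 in HEK293-derived membranes, cell-free, 1 h after dosing; bound ligand measured by filter-based scintillation counting. Primary screen in duplicate at 25 uM; actives retested in concentration series.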

Assay [10] concerns the target rat Monoamine Oxidase, MAO-B, Peripheral (MAOBP), Maob (gene 25750) (UniProt P19643). Description: NVS_ENZ_rMAOBP: NovaScreen (NVS) Enzymatic Assay for rat Monoamine Oxidase, MAO-B, Peripheral (MAOBP) (AID 2283242).
For assay [11], the target named is bovine Dopamine Receptor (DR), Non-selective Binding, DRD1 (gene 281125) (UniProt Q95136). The experiment in a line: NVS_GPCR_bDR_NonSelective: NovaScreen (NVS) G Protein-Coupled Receptor Assay for bovine Dopamine Receptor (DR), Non-selective Binding (AID 2283241). The gist of the method:
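Bovine striatal membranes; radioligand displacement read by filtration and scintillation counting 1 h after dosing, loss of signal vs DMSO. Screened in duplicate at 25 uM, then concentration-response for hits.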

The target in assay [12] is sheep Cyclooxygenase-1 (Cox1), PTGS1 (gene 443551) (UniProt P05979). The experiment in a line: NVS_ENZ_oCOX1: NovaScreen (NVS) Enzymatic Assay for sheep Cyclooxygenase-1 (Cox1) (AID 2283239).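 Further: actives reduce cyclooxygenase activity so potencies are for inhibitors.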 The procedure, abridged: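 Colorimetric enzyme readout using sheep seminal-vesicle cyclooxygenase-1, measured 0.66 h post-dosing. Single-concentration duplicates at 25 uM first, then concentration series for actives, with DMSO as baseline and plate controls.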

For assay [13], the target named is guinea pig Opioid, Kappa 1 Receptor (OpiateK), OPRK1 (gene 100135587) (UniProt P41144). Description: NVS_GPCR_gOpiateK: NovaScreen (NVS) G Protein-Coupled Receptor Assay for guinea pig Opioid, Kappa 1 Receptor (OpiateK) (AID 2283252).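 Further: radioligand displacement from kappa opioid receptor in guinea pig cerebellar membranes; active means reduced radioligand binding relative to DMSO.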 The gist of the method:
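Guinea pig cerebellar membranes, radioligand displacement with filter-based scintillation counting, 2 h after dosing. Primary screen single concentration 25 uM in duplicate; actives retested in concentration series; loss of binding fitted versus DMSO.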

Assay [14] addresses human Serotonin, 5-Hydroxytryptamine Receptor 2A (5HT2A), HTR2A (gene 3356) (UniProt P28223). Description: NVS_GPCR_h5HT2A: NovaScreen (NVS) G Protein-Coupled Receptor Assay for human Serotonin, 5-Hydroxytryptamine Receptor 2A (5HT2A) (AID 2283249). The procedure, abridged:
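Human cortex membranes, cell-free radioligand binding; filter-based scintillation read 1.5 h after dosing. Duplicate screen at 25 uM first; displacement of specific binding (loss of signal) versus DMSO.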

In assay [15] the test system is guinea pig Muscarinic, Peripheral (Mperiperal) Receptor, Non-selective Binding, gene 100379235. The experiment in a line: NVS_GPCR_gMPeripheral_NonSelective: NovaScreen (NVS) G Protein-Coupled Receptor Assay for guinea pig Muscarinic, Peripheral (Mperiperal) Receptor, Non-selective Binding (AID 2283250). The procedure, abridged:
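Guinea pig bladder membranes, radioligand binding read 1 h after dosing by filter scintillation counting; loss of signal vs DMSO. Primary duplicate screen at 25 uM, then concentration-response up to 50 uM.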

Assay [16] deals with Adenosine receptor A1 (Bos taurus) (UniProt P28190). The experiment in a line: NVS_GPCR_bAdoR_NonSelective: NovaScreen (NVS) G Protein-Coupled Receptor Assay for bovine Adenosine Receptor (AdoR), Non-selective Binding (AID 2283244). The gist of the method:
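Bovine striatal membranes, radioligand displacement binding, 1 h after dosing, filter-based scintillation counting. Screened in duplicate at 25 uM, then concentration-response up to 50 uM; loss of specific binding relative to DMSO.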

For assay [17], the system named is bovine Histamine 1 Receptor (H1), gene 281231. Description: NVS_GPCR_bH1: NovaScreen (NVS) G Protein-Coupled Receptor Assay for bovine Histamine 1 Receptor (H1) (AID 2283246). The gist of the method:
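Radioligand displacement on bovine cerebellar membranes, 1 h after dosing, filter-based scintillation read-out; loss of signal vs DMSO. Duplicate single-concentration screen at 25 uM, then concentration-response up to 50 uM for hits.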

Assay [18] has as its target human Adenosine A1 Receptor (AdoRA1), ADORA1 (gene 134) (UniProt P30542). Description: NVS_GPCR_hAdoRA1: NovaScreen (NVS) G Protein-Coupled Receptor Assay for human Adenosine A1 Receptor (AdoRA1) (AID 2283254). The procedure, abridged:
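Each chemical is first tested twice at 25 uM, actives later in dilution series, against a radioligand bound to human cortex membranes; after 1 h, filter-retained counts are compared with DMSO controls, lower signal indicating displacement.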

Assay [19] concerns the target human Adenosine A2a Receptor (AdoRA2a), ADORA2A (gene 135) (UniProt P29274). The experiment in a line: NVS_GPCR_hAdoRA2a: NovaScreen (NVS) G Protein-Coupled Receptor Assay for human Adenosine A2a Receptor (AdoRA2a) (AID 2283256). The procedure, abridged: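 Radioligand displacement on HEK293-derived membrane protein, cell-free; filter-based scintillation counting 1.5 hours after dosing, loss of signal vs DMSO. Single-point duplicate screen at 25 uM, actives retested in concentration series.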

Each structure is given as a SMILES string. Records with an inconclusive call do not appear. The source made the active and inactive calls. How the source made its calls: active means hit-call score of the fitted dose curve at least 0.9, where 1 is the maximum; inconclusive means response in the unintended direction; inactive means score below 0.9.

Chain of rat Constitutive Nitric Oxide Synthase (CNOS), Nos1 (gene 24598) (P29476 whole entry, looked up): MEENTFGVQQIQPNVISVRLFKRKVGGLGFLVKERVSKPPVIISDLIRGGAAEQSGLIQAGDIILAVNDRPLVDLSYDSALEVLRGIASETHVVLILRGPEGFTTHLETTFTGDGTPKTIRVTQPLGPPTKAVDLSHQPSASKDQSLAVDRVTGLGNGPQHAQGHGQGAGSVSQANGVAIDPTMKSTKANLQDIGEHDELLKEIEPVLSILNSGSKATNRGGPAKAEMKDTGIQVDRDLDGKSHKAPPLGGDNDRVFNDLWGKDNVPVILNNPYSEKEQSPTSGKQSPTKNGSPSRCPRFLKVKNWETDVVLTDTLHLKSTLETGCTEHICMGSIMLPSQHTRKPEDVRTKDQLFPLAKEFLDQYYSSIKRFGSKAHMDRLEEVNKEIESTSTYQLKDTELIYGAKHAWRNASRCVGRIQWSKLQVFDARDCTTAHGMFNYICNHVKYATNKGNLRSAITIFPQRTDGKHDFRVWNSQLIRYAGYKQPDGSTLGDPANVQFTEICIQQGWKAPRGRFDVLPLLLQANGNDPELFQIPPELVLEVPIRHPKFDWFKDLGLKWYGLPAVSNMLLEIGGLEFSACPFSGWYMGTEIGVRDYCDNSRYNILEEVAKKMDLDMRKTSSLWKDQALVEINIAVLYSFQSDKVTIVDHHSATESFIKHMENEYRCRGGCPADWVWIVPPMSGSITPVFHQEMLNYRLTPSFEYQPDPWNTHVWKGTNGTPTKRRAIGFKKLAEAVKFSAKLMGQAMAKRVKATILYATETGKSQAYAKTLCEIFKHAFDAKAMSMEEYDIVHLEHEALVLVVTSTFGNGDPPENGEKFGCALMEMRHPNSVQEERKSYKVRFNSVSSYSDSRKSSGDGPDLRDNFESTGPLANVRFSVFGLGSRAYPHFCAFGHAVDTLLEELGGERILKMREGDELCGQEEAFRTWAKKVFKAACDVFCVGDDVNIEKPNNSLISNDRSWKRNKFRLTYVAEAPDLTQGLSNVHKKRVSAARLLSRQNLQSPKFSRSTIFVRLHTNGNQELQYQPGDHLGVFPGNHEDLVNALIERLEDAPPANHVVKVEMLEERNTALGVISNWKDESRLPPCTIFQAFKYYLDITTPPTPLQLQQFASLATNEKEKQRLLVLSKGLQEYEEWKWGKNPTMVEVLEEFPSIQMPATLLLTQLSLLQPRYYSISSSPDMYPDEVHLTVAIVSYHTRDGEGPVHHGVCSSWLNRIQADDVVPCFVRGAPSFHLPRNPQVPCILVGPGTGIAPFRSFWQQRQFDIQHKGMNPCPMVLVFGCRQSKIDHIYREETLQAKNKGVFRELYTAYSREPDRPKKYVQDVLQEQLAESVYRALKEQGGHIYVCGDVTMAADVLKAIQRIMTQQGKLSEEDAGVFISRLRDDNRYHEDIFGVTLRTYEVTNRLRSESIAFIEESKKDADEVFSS
Chain of rat Monoamine Oxidase, MAO-B, Central (MAOBC), Maob (gene 25750) (P19643 whole entry, looked up): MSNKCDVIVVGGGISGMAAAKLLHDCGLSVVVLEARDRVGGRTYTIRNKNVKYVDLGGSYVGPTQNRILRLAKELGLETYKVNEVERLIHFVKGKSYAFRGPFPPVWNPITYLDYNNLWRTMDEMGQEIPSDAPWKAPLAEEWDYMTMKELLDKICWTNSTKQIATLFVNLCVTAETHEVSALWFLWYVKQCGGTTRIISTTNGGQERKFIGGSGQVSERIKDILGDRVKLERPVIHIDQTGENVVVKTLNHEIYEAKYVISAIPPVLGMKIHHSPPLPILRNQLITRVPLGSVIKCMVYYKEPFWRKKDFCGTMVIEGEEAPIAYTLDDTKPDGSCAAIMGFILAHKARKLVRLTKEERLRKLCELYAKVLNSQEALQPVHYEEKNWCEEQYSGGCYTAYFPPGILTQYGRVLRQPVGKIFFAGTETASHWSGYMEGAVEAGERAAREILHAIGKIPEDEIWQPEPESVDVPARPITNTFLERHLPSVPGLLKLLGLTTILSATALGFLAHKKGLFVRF
Chain of rat Monoamine Oxidase, MAO-B, Peripheral (MAOBP), Maob (gene 25750) (P19643 whole entry, looked up): as above
Chain of rat Catechol-O-Methyl Transferase (COMT), Comt (gene 24267) (P22734 whole entry, looked up): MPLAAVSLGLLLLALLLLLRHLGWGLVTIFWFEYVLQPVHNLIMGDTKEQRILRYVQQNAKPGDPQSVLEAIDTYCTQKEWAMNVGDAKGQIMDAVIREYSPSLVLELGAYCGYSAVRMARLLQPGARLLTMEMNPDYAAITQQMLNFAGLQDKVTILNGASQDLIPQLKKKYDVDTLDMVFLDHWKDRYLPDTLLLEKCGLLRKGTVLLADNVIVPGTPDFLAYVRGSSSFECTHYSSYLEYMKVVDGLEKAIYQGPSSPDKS
Chain of human Serotonin, 5-Hydroxytryptamine Receptor 7 (5HT7), HTR7 (gene 3363) (P34969 whole entry, looked up): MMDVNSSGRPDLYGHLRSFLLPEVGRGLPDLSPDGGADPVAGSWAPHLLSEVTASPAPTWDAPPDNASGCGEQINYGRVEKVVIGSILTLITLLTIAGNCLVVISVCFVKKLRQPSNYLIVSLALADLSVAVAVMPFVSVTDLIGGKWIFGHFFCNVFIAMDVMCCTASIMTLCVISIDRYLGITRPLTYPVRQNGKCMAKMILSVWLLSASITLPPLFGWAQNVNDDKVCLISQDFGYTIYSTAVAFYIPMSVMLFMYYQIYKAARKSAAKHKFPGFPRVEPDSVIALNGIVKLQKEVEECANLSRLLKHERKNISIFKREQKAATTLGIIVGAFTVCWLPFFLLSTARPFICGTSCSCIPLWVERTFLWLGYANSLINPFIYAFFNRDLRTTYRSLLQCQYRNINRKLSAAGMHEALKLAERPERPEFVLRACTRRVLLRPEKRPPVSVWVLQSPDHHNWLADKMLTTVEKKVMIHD
Chain of human Serotonin, 5-Hydroxytryptamine Receptor 6 (5HT6), HTR6 (gene 3362) (P50406 whole entry, looked up): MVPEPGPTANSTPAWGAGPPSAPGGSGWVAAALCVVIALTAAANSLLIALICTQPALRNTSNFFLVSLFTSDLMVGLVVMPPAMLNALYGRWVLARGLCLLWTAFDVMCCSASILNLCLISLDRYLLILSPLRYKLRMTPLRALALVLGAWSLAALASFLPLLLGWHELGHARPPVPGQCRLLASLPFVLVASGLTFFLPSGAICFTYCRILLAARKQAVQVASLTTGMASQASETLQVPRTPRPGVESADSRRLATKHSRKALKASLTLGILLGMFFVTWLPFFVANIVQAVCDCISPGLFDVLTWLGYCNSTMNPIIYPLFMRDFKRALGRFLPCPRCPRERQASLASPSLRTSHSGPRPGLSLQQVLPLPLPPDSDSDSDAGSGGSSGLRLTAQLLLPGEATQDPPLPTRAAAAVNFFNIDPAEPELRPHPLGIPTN
Chain of sheep Cyclooxygenase-1 (Cox1), PTGS1 (gene 443551) (P05979 whole entry, looked up): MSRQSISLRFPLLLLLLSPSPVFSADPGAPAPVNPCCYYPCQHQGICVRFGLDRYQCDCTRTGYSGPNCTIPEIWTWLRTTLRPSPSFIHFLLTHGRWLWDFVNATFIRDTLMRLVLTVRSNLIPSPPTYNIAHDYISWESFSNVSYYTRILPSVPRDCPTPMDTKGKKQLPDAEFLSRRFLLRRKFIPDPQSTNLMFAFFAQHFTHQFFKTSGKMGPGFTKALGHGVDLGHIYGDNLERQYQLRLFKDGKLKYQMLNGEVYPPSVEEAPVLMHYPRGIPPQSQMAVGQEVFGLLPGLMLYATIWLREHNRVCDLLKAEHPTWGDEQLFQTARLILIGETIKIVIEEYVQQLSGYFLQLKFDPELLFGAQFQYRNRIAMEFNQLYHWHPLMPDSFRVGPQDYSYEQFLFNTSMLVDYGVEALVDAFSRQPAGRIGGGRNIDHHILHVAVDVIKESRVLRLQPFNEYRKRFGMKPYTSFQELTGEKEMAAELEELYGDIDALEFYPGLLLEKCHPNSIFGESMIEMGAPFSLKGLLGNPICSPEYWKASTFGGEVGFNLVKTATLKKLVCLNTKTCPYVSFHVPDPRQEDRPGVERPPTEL
Chain of human Adenosine A2a Receptor (AdoRA2a), ADORA2A (gene 135) (P29274 whole entry, looked up): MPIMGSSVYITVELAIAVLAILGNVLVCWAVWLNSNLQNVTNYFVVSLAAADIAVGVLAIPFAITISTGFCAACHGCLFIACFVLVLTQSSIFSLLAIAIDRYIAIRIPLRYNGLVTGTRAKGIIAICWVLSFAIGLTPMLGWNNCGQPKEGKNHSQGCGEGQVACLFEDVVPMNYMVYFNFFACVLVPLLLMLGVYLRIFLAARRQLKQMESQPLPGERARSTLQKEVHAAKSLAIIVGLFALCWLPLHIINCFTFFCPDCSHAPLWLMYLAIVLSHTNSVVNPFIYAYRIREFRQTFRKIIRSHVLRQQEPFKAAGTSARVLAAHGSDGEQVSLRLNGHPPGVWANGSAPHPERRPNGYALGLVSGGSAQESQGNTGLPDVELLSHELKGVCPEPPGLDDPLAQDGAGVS
Chain of Adenosine receptor A1 (Bos taurus) (P28190 whole entry, looked up): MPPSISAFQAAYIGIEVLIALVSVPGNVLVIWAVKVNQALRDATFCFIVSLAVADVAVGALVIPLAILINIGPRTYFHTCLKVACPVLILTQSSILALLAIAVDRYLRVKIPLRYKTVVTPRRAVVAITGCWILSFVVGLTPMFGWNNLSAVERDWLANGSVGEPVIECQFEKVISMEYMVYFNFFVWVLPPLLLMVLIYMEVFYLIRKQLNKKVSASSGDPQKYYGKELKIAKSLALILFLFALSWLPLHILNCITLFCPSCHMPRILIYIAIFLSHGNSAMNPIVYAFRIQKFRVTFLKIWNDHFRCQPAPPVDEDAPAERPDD

In the case of `CCN(CC)c1nc(C)cc(OP(=S)(OC)OC)n1`, the compound was classed as inactive in assay [1] and in assay [2].
Regarding `CCOP(=O)(OCC)Oc1nc(Cl)c(Cl)cc1Cl`, in [3], the compound was called inactive.
Same read-out and setting: to `O=P(O)(O)CCCl` belongs “inactive”.
Regarding `CC1(C)CCC(=Cc2ccc(Cl)cc2)C1(O)Cn1cncn1` (centres undefined), the call in assay [4] was inactive.
As for `CCNC(=O)NC(=O)C(C#N)=NOC`, the AC50 in assay [1] was 9.03 µM (active).
In the case of `Cc1ccc(N=CN(C)C=Nc2ccc(C)cc2C)c(C)c1`, in assay [4], the call was inactive. In addition, the AC50 in assay [5] was 1.66 µM (active); in [6], 0.574 µM (active).
On to `COC(=O)c1c(C(F)F)nc(C(F)(F)F)c(C2=NCCS2)c1CC(C)C`, for which the compound was called inactive in assay [1] and in assay [7].
In the case of `Cc1nc(N(C)C)nc(OC(=O)N(C)C)c1C`, the results for the AC50 in assay [3], in assay [7] and in assay [5] were 0.991 µM (active), 10.4 µM (active) and 12.8 µM (active), respectively.
Regarding `COc1cc(OC)nc(NC(=O)NS(=O)(=O)c2ncccc2OCC(F)(F)F)n1`, in assay [7], the compound was called inactive.
With `N#Cc1c[nH]cc1-c1cccc2c1OC(F)(F)O2`, the compound was classed as inactive in assay [4], in assay [5], in assay [8] and in assay [9].
As for `N#Cc1c(Cl)cccc1Cl`, the AC50 in assay [4] was 25 µM (active). In addition, the compound was called inactive in [5].
In the case of `CC(C)N1C(=O)N(c2ccccc2)CSC1=NC(C)(C)C`, the call in assay [7], in assay [10] and in [9] was inactive.
Take `CC(C)NC(=O)N1CC(=O)N(c2cc(Cl)cc(Cl)c2)C1=O`: in [1], the AC50 was 25 µM (active). The call in assay [11] was inactive.
With `COCC(C)N(C(=O)CCl)c1c(C)csc1C` (centres undefined), the compound was called inactive in assay [12]. Also, in [13], the AC50 is 15.5 µM (active).
As for `O=C1C2CC=CCC2C(=O)N1SC(Cl)(Cl)Cl` (centres undefined), the compound was called inactive in assay [3], in assay [14] and in [15]. The AC50 in [6] is 4.95 µM (active).
Regarding `COc1ccc(-c2ccccc2)cc1NNC(=O)OC(C)C`, in assay [1], the compound was called inactive. In addition, the AC50 was 0.31 µM (active) in assay [7], 0.0452 µM (active) in assay [4], 0.139 µM (active) in assay [10] and 0.599 µM (active) in assay [5].
Take `CS(=O)(=O)c1ccc(C(=O)C2C(=O)CCCC2=O)c([N+](=O)[O-])c1`: the outcome in [1] was inactive.
Turning to `CN=C=S`, the outcome in assay [1] and in [10] was inactive.
As to `CNC(=O)N(C)c1nnc(C(C)(C)C)s1`, the call in assay [12] was inactive.
As to `COP(=S)(OC)SCn1nnc2ccccc2c1=O`, the call in [1], in assay [7], in assay [10], in assay [15] and in assay [19] was inactive. Also, the AC50 in assay [16] is 8.1 µM (active); in [17], 2.4 µM (active); in assay [18] it was 9.98 µM (active).

Source of the values: PubChem BioAssay (EPA / NIEHS).
